PubChem BioAssay (NCATS)
Results filed as inconclusive are left out. A call without a number means that no potency is given here. Values without a mark were called inactive. Active and inactive are the calls of the source. Calls come from the whole dose curve; as a rule, active = well fitted curve in the direction sought with a large enough effect; inconclusive = small, poorly fitted or top-dose-only effect, or another doubt; inactive = no such curve, though single readings can be large; an effect the other way counts as inactive or inconclusive.

Experiments:
HaCat = test: Cytotoxic Profiling of Annotated Libraries Using Quantitative High-Throughput Screening (AID 1296008); conditions: Five cell lines viability, CellTiter-Glo ATP luminescence, 48-72 h; max response: hits give low values; note: nearly all actives have a fitted effect of over 60% in size
How it was run: (§1)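 Cells exposed to compounds for 48 or 72 hr at 37 degrees Celsius. Viability read as ATP-coupled luminescence with CellTiter-Glo after 10 min at room temperature.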

NIH3T3 [1] = test: as above; conditions: Five cell lines viability, CellTiter-Glo ATP luminescence, 48-72 h; max response: hits give low values
How it was run: as §1

MCC-13 = test: qHTS assay to identify novel small-molecules to repurpose for Merkel cell carcinoma treatment (AID 1296009); conditions: MCC and control cell lines, CellTiter-Glo viability, 72 h; series mostly up to 46 µM; note: nearly all actives have a fitted effect of over 60% in size
How it was run: (§2)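 CellTiter-Glo luminescence after 72 hr compound exposure at 37 degree celsius gave cell viability. Libraries NPC and MIPE were run as 8- and 11-point dose responses; RLUs normalized to DMSO (negative) and no-cell (cytotoxicity) controls.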

MCC-26 = test: as above; conditions: MCC and control cell lines, CellTiter-Glo viability, 72 h; series mostly up to 46 µM
How it was run: as §2

MKL-1 = test: as above; conditions: MCC and control cell lines, CellTiter-Glo viability, 72 h; series mostly up to 46 µM
How it was run: as §2

MKL-2 = test: as above; conditions: MCC and control cell lines, CellTiter-Glo viability, 72 h; series mostly up to 46 µM
How it was run: as §2

NIH3T3 [2] = test: as above; conditions: MCC and control cell lines, CellTiter-Glo viability, 72 h; at 44.8 µM (top of the series) unless noted
How it was run: as §2

UISO = test: as above; conditions: MCC and control cell lines, CellTiter-Glo viability, 72 h; series mostly up to 46 µM
How it was run: as §2

WaGa = test: as above; conditions: MCC and control cell lines, CellTiter-Glo viability, 72 h; series mostly up to 46 µM
How it was run: as §2

C33A = test: Primary qHTS to identify gynecologic anti-cancer compounds using libraries of approved drugs and bioactive compounds (AID 1345084); conditions: Gynecologic cancer cell panel viability, ATPlite luminescence, 48 h; series mostly up to 57.5 µM; note: nearly all actives have a fitted effect of over 55% in size
How it was run: (§3)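 ATP-based viability (ATPlite), 1,000 cells/well, 16 h pre-incubation, 48 h compound at 37 C, 5% CO2, 15 min RT before read.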

CAOV3 = test: as above; conditions: Gynecologic cancer cell panel viability, ATPlite luminescence, 48 h; series mostly up to 57.5 µM
How it was run: as §3

CASKI = test: as above; conditions: Gynecologic cancer cell panel viability, ATPlite luminescence, 48 h; series mostly up to 57.5 µM
How it was run: as §3

Es-2 = test: as above; conditions: Gynecologic cancer cell panel viability, ATPlite luminescence, 48 h; series mostly up to 57.5 µM
How it was run: as §3

HeLa = test: as above; conditions: Gynecologic cancer cell panel viability, ATPlite luminescence, 48 h; series mostly up to 57.5 µM
How it was run: as §3

Hek293T = test: as above; conditions: Gynecologic cancer cell panel viability, ATPlite luminescence, 48 h, control line for the selectivity index; series mostly up to 57.5 µM
How it was run: as §3

JEG-3 = test: as above; conditions: Gynecologic cancer cell panel viability, ATPlite luminescence, 48 h; series mostly up to 57.5 µM
How it was run: as §3

KB-3-1 = test: Cytotoxic Profiling of Annotated Libraries Using Quantitative High-Throughput Screening (AID 1296008); conditions: Five cell lines viability, CellTiter-Glo ATP luminescence, 48-72 h; max response: hits give low values; note: nearly all actives have a fitted effect of over 60% in size
How it was run: as §1

CRL-7250 = normal cell line; test: qHTS assay to identify novel small-molecules to repurpose for Merkel cell carcinoma treatment (AID 1296009); conditions: MCC and control cell lines, CellTiter-Glo viability, 72 h; at 44.8 µM (top of the series) unless noted; note: nearly all actives have a fitted effect of over 60% in size
How it was run: as §2

CCC(=O)O[C@@H]1C=C2CCC3C(CCC4(C)C3CC[C@@H]4OC(=O)CC)C2CC1 (some centres undefined)
max response (HaCat): -20.7% | outcome (NIH3T3 [1]): inactive | Potency (MCC-13): inactive | Potency (MCC-26): inactive | Potency (MKL-1): inactive | Potency (MKL-2): inactive | outcome (NIH3T3 [2]): inactive | Potency (UISO): inactive | Potency (WaGa): inactive | Potency (C33A): inactive | Potency (CAOV3): inactive | Potency (CASKI): inactive | Potency (Es-2): inactive | Potency (HeLa): inactive | Potency (Hek293T): inactive | Potency (JEG-3): inactive

CC1(C)CC/C(=C/c2ccc(Cl)cc2)C1(O)Cn1cncn1 (centres undefined)
max response (KB-3-1): -19.8% | max response (NIH3T3 [1]): -11.7% | Potency (MCC-13): inactive | Potency (MCC-26): inactive | Potency (MKL-1): inactive | Potency (MKL-2): inactive | Potency (UISO): inactive | Potency (C33A): inactive | Potency (CAOV3): inactive | Potency (CASKI): inactive | Potency (Es-2): inactive | Potency (HeLa): inactive | Potency (Hek293T): inactive | Potency (JEG-3): inactive

CC(C)(C)c1cc(C(C)(C)C)c(NC(=O)c2c[nH]c3ccccc3c2=O)cc1O
outcome (CRL-7250): inactive

CCC1(CCC(C)C)C(=O)NC(=O)NC1=O
Potency (C33A): inactive | Potency (CASKI): inactive | Potency (Es-2): inactive | Potency (Hek293T): inactive | Potency (JEG-3): inactive

Cc1cc2c(cc1C1(c3ccc(C(=O)O)cn3)CC1)C(C)(C)CCC2(C)C
outcome (CRL-7250): inactive

CCCCC(CC)COC(=O)c1ccc(N(C)C)cc1 (centres undefined)
outcome (CRL-7250): inactive

Cn1c(NCCN(CCO)CCCc2ccc([N+](=O)[O-])cc2)cc(=O)n(C)c1=O
outcome (CRL-7250): inactive

CNCc1ccc(-c2[nH]c3cc(F)cc4c3c2CCNC4=O)cc1
outcome (CRL-7250): inactive

COc1ccc2c(c1)c1c3n2CCN(C)C3=NCC1
outcome (CRL-7250): inactive

CC(C)(C)C(O)/C=C/c1ccc2c(c1)OCO2 (centres undefined)
outcome (CRL-7250): inactive

COc1ccc2cc(CCC(C)=O)ccc2c1
outcome (CRL-7250): inactive

Clc1ccccc1CN1CCc2sccc2C1
outcome (CRL-7250): inactive

CN1[C@H]2CC(O)C[C@H]1[C@H]1O[C@H]12 (some centres undefined)
Potency (MCC-13): inactive | Potency (MCC-26): inactive | Potency (MKL-1): inactive | Potency (MKL-2): inactive | Potency (WaGa): inactive

CCOc1cc(C(=O)Nc2ccc(Cl)c(-c3nc4ccccc4[nH]3)c2)cc(OCC)c1OCC
outcome (CRL-7250): inactive

Nc1ccc(S(=O)(=O)Nc2ccccc2)cc1
outcome (CRL-7250): inactive

C[C@H](NC(=O)Cc1cc(F)cc(F)c1)C(=O)N[C@@H]1C(=O)N(C)c2ccccc2-c2ccccc21
outcome (CRL-7250): inactive

C[C@]12CC[C@H](O)CC1=CC[C@@H]1[C@H]2CC[C@]2(C)C(c3cccnc3)=CC[C@H]12
outcome (CRL-7250): inactive [at 17.4 µM]

CCOC(=O)[C@@H](N)CCC(=O)N[C@@H](CSCc1ccccc1)C(=O)N[C@@H](C(=O)OCC)c1ccccc1
outcome (CRL-7250): inactive

COc1cc2c(cc1OC)C(=O)CC2
outcome (CRL-7250): inactive

CS(=O)(=O)Oc1ccc2c(NC(N)=O)c(C(=O)c3ccc(Cl)cc3Cl)oc2c1
outcome (CRL-7250): inactive

Cc1nnc(C(C)C)n1C1CC2CCC(C1)N2CC[C@H](NC(=O)C1CCC(F)(F)CC1)c1ccccc1 (some centres undefined)
outcome (CRL-7250): inactive

COc1c(Cl)cc2c([nH]c3cnccc32)c1NC(=O)c1cccnc1C
outcome (CRL-7250): inactive

N#C[C@H](O[C@@H]1O[C@H](CO[C@@H]2O[C@H](CO)[C@H](O)[C@H](O)[C@H]2O)[C@H](O)[C@H](O)[C@H]1O)c1ccccc1
Potency (MCC-26): inactive

CC(C)CCCC(C)CCCC(C)CCCCC(C)CCCC(C)CCCC(C)C (centres undefined)
outcome (CRL-7250): inactive

Cc1cccc(Nc2nc(N[C@@H]3CCCC[C@H]3N)ncc2C(N)=O)c1
outcome (CRL-7250): inactive

O=C(O)[C@H](Cc1c[nH]c2ccccc12)N1C(=O)c2ccccc2C1=O
outcome (CRL-7250): inactive [at 92 µM]

Clc1ccc2ncc(-c3cccc(NC4CNC4)n3)n2c1
outcome (CRL-7250): inactive

Cc1c(C)c2c(c(C)c1OC(=O)c1cccnc1)CC[C@@](C)(CCC[C@H](C)CCC[C@H](C)CCCC(C)C)O2
outcome (CRL-7250): inactive

O=C(C1CC1)N1CC[C@@H](Cn2c(-c3ccc(-c4ccc5occc5c4)cc3)nc3cnccc32)C1
outcome (CRL-7250): inactive

CC1=NN(c2ccccc2)C(=O)C1
outcome (CRL-7250): inactive

C1=CC2C3C=CC(C3)C2C1 (centres undefined)
outcome (CRL-7250): inactive [at 92 µM]

Nc1ccc([N+](=O)[O-])cc1
Potency (C33A): inactive | Potency (CAOV3): inactive | Potency (CASKI): inactive | Potency (HeLa): inactive | Potency (Hek293T): inactive | Potency (JEG-3): inactive

O=C(O)CCCOc1ccc(Cl)cc1Cl
Potency (C33A): inactive | Potency (CAOV3): inactive | Potency (CASKI): inactive | Potency (Es-2): inactive | Potency (HeLa): inactive | Potency (Hek293T): inactive | Potency (JEG-3): inactive

COc1ccc(-c2oc3cc(OC)ccc3c2C(=O)c2ccc(C#N)cc2)cc1
outcome (CRL-7250): inactive

CC(C)OC(=O)C1=CN(C(=O)c2ccc(F)c(F)c2)CC(C)(C)c2c1[nH]c1ccccc21
outcome (CRL-7250): inactive

CC(C)(C)C(=O)Oc1ccc2c(c1)nc(NC(=O)c1cccc([N+](=O)[O-])c1)n2CCCO
outcome (CRL-7250): inactive

COc1ccc(C(c2ccc(OC)cc2)C(Cl)(Cl)Cl)cc1
Potency (MCC-13): inactive | Potency (MCC-26): inactive | Potency (C33A): inactive | Potency (Es-2): inactive | Potency (Hek293T): inactive | Potency (JEG-3): inactive

CCCn1c(=O)c2[nH]c(C34CC5CC3C[C@@H](C5)C4)nc2n(CCC)c1=O
outcome (CRL-7250): inactive

CCOC(=O)C(=O)CCCCCCl
outcome (CRL-7250): inactive

CCOC(=O)Nc1ccc(NCc2ccc(F)cc2)cc1N
Potency (C33A): inactive | Potency (CAOV3): inactive | Potency (CASKI): inactive | Potency (Es-2): inactive | Potency (HeLa): inactive | Potency (Hek293T): inactive | Potency (JEG-3): inactive

CN1CCN(c2c(F)cc3c(=O)c(C(=O)O)cn4c3c2OCN4C)CC1
outcome (CRL-7250): inactive [at 17.4 µM]
